Assay outcomes: PubChem BioAssay, The Scripps Research Institute Molecular Screening Center
This is a sample that favours compounds with a hit; in the whole collection about 2.5% have one here.
MBD2 inh – inhibitors of MBD2 binding to methylated DNA, primary screen, biochemical, TR-FRET, DNA-binding domain, human | AID 686964, 2013 | hit rate 0.31% among 370,000 | inhibition, % at 4.4 µM | MBD2 binding to methylated oligonucleotide; in the data active means inhibition above about 13%
PRMT1 inh – PRMT1 methyltransferase inhibitors, primary screen, biochemical, fluorescence polarization | Protein arginine N-methyltransferase 1 (Homo sapiens), Q99873 | recombinant PRMT1, activity-based probe fluorescence polarization | inhibition, % at 2.79 µM | hit rate 1.3% among 370,000;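 active means inhibition above about 21% made by adding two undisclosed values, limit read from the data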
UHRF1 binding – UHRF1 methylated DNA binding inhibitors, primary screen, counter-screen for MBD2 inhibitor project, biochemical, TR-FRET, human UHRF1, single concentration; E3 ubiquitin-protein ligase UHRF1 (Homo sapiens), Q96T88; UHRF1 binding to methylated oligo; inhibition, % at 4.4 µM; hit rate 0.75% among 370,000; AID 687016, 2013;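 further: UHRF1 SRA domain binding a hemimethylated CpG hairpin DNA probe; 0% = median of test compound wells and 100% = reference inhibitor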
LEDGF integ inh – blockers of LEDGF/p75-dependent integrase strand transfer – biochemical, TR-FRET, high throughput, primary screen; HIV-1 integrase (with human LEDGF/p75); TR-FRET IN-LEDGF/p75 DNA integration, Eu/Cy5; inhibition, % at 3.7 µM; hit rate 0.64% among 370,000; AID 743269, 2014;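 active means inhibition above the screen-wide mean plus 3 SD, cut at about 13% in these data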;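 further: signal is the Cy5 over europium emission ratio at 671 and 618 nm; 0% = plate median of compound wells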
UHRF1 DNA bind – UHRF1 methylated DNA binding inhibitors, counter-screen for MBD2 inhibitor project, biochemical, TR-FRET, human UHRF1; shares compounds with MBD2 inh; UHRF1 binding to methylated oligonucleotide; inhibition, % at 4.4 µM; hit rate 25% among 1,000; AID 720530, 2013;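 further: UHRF1 SRA domain binding a labeled hemimethylated CpG hairpin DNA; 0% = vehicle only and 100% = reference inhibitor with vehicle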
MBD2 DBD conf – inhibitors of MBD2 binding to methylated DNA, confirmation, biochemical, TR-FRET, DNA-binding domain, human; shares compounds with MBD2 inh; TR-FRET MBD2-DBD binding to methylated oligonucleotide; inhibition, % at 4.4 µM; hit rate 26% among 1,000; in the data active means inhibition above about 14%
An asterisk follows results filed as active; / = not tested or not shown. Unless noted, no stated cut-off is given here; in the data, active means inhibition above about 21%; inactive means the rest.

SMILES	MBD2 inh	PRMT1 inh	UHRF1 binding	LEDGF integ inh	UHRF1 DNA bind	MBD2 DBD conf
C[C@H]1CN([C@@H](C)CO)C(=O)CCCn2nncc2CO[C@@H]1CN(C)Cc1ccc(Cl)c(Cl)c1	-5	-2	-1	3	/	/
CC(=O)N(c1ccccc1)C1SC(=O)N(c2ccccc2)C1=O (configuration not stated)	-2	13	-1	-5	/	/
CC1=C(C(=O)N(C(C)C)C(C)C)CC(CC(=O)NCCCCc2ccccc2)C(=O)N1Cc1ccc(F)cc1 (configuration not stated)	0	-1	-2	0	/	/
Cc1onc(-c2ccccc2)c1C(=O)Nc1ccc(S(=O)(=O)N2CCOCC2)cc1	-2	-2	2	4	/	/
COc1ccc(-c2noc(CN(C)C(=O)c3ccoc3C)n2)cc1OC	1	6	0	-1	/	/
C/C=C/C(=O)Nc1cccc(C2=NOC3(C2)C[C@@H](C(N)=O)N(C(=O)c2cc([N+](=O)[O-])cc([N+](=O)[O-])c2)C3)c1 (some centres not stated)	16*	-2	3	-1	2	3
Cc1ccc(Oc2nc(CN3CCOCC3)nc3sc4c(c23)CCC(C)C4)cc1 (configuration not stated)	14*	0	-1	3	9	4
O=C(CSc1nc2c(oc3ccccc32)c(=O)n1CC1CCCO1)NCc1ccc(F)cc1 (configuration not stated)	-4	-3	2	-2	/	/
CC(=O)N1[C@@H](CO)[C@@H](c2ccc(-c3cccc(F)c3)cc2)[C@@H]1CNCC1CCC1	5	2	1	-5	/	/
Cc1cccc(OCC(=O)O/N=C(\N)c2ccncc2)c1	-3	0	1	1	/	/
CN(C)CCN1CCN(C2CN(Cc3cn(Cc4ccccc4)nn3)S(=O)(=O)C2)CC1 (configuration not stated)	15*	-1	20	-2	6	8
Cc1ccc(NC(=O)CSc2sc3c(O)cc(=O)[nH]c3c2C#N)c(F)c1	1	12	4	4	/	/
c1ccc(-n2nc3c(ccc4cnnc43)[nH]2)cc1	15*	5	19	-1	4	4
O=C(Nc1ccc(Nc2ccncc2)cc1)c1ccc(Nc2ccnc3ccc([N+](=O)[O-])cc23)cc1	16*	-5	32*	0	38*	34*
C[N+](=O)C1C(=O)Nc2ccccc21 (configuration not stated)	101*	-1	-3	-1	3	-3
COc1ccccc1-n1c(SCC(=O)N2CCCCC2)nc(O)c(Cc2ccccc2)c1=O	3	7	1	-5	/	/
CC(C)CN1C(=O)C[C@@]2(C(=O)N(C)c3ccc(NS(=O)(=O)C4CC4)cc32)C1c1ccccc1 (some centres not stated)	15*	0	15	3	12	8
O=C1C=C(c2ccc(O)cc2)C[C@@H](c2ccc3c(c2)OCO3)C1	5	-4	17	3	/	/
Cc1ccc(Sc2ccc(/C=C3/C(=O)NN(c4ccccc4)C3=O)o2)cc1	0	8	9	5	/	/
COc1cc2c(cc1OC)CN(c1nc(CN3CCCCC3)nc3sc4c(c13)CCCC4)CC2	1	0	2	1	/	/
NNC(=O)Cn1c2ccccc2c2ccccc21	14*	-4	-2	3	8	3
CS(=O)(=O)Cc1cc(N2CCCC2)nc(-c2ccccc2)n1	20*	-1	-1	0	6	3
O=C(COC(=O)CCCNC(=O)c1ccc(Cl)cc1)Nc1ccc(Br)cc1	13*	1	23*	3	2	2
Cc1ccc(C2NC(=S)NC3=C2C(=O)CCC3)cc1 (configuration not stated)	14*	2	24*	-3	1	2
COc1cccc(C(=O)NC2CC3CCCC(C2)N3CC(=O)Nc2ccccc2)c1 (configuration not stated)	13*	2	21	3	12	5
Cc1nc2ccc(NS(=O)(=O)c3ccc(F)c(C)c3)cc2[nH]1	3	1	-3	3	/	/
